Laboratory results from PubChem BioAssay AID1159580 (chemical genetic matrix, 2015).
Hit rate of the full screen: of about 5,500 compounds, about 2,000 (36%) were called active. Not shown: some 18% with an inconclusive outcome. Rule as the data show it: active = normalized growth mostly below about 0.91 (no sharp cut-off); inconclusive = no clear call, values can overlap the other calls; inactive = mostly above about 0.92. This is one part of the list.

Experiment: chemical genetic growth profiling, strain panel (AID 1159580);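 also: tested at 20 µM; growth read once vehicle control cultures reached saturation at 30 °C; 1 = growth at the plate median or of vehicle wells; lower values mean less growth of the strain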
Conditions: S. cerevisiae deletion strains, growth OD

Measured: normalized growth

CC(C)CCCC(C)N (configuration not stated)
inactive: locus YAL021C, strain ccr4, hits give low values 1.03 | locus YAL026C, strain drs2, hits give low values 1.02 | locus YAL030W, strain snc1, hits give low values 1.02 | locus YBL061C, strain skt5, hits give low values 1.02 | locus YBR009C, strain hhf1, hits give low values 1.02 | locus YBR023C, strain chs3, hits give low values 1.03 | locus YBR171W, strain sec66, hits give low values 1.05 | locus YBR231C, strain swc5, hits give low values 1.02 | locus YBR279W, strain paf1, hits give low values 1.02 | locus YCL011C, strain gbp2, hits give low values 1.04 | locus YCL016C, strain dcc1, hits give low values 1.02 | locus YCL061C, strain MRC1, hits give low values 1.01 | locus YCL069W, strain vba3, hits give low values 1.03 | locus YCR088W, strain abp1, hits give low values 1.03 | locus YDL005C, strain med2, hits give low values 1.04 | locus YDL040C, strain nat1, hits give low values 1.02 | locus YDR001C, strain nth1, hits give low values 1.02 | locus YDR069C, strain doa4, hits give low values 1.04 | locus YDR137W, strain rgp1, hits give low values 0.99 | locus YDR159W, strain sac3, hits give low values 0.97 | locus YDR195W, strain ref2 1.03 | locus YDR297W, strain sur2, hits give low values 1.02 | locus YDR334W, strain swr1, hits give low values 1.03 | locus YDR335W, strain msn5, hits give low values 1.04 | locus YDR392W, strain spt3, hits give low values 0.963 | locus YEL003W, strain gim4, hits give low values 1.02 | locus YEL037C, strain rad23, hits give low values 1.04 | locus YEL061C, strain CIN8 (second series), hits give low values 1.01 | locus YER015W, strain faa2, hits give low values 1.02 | locus YER016W, strain bim1, hits give low values 1.05 | locus YER111C, strain swi4, hits give low values 1.04 | locus YER155C, strain BEM2 (second series), hits give low values 1.03 | locus YFR010W, strain ubp6, hits give low values 1.01 | locus YGL167C, strain pmr1, hits give low values 1.03 | locus YGL173C, strain kem1, hits give low values 1.01 | locus YGL227W, strain vid30, hits give low values 1.04 | locus YGL240W, strain doc1, hits give low values 0.983 | locus YGL253W, strain hxk2, hits give low values 1.04 | locus YHR013C, strain ard1, hits give low values 1.03 | locus YHR027C, strain rpn1, hits give low values 1.02 | locus YHR142W, strain chs7, hits give low values 1.05 | locus YJL092W, strain hpr5, hits give low values 1.02 | locus YJL095W, strain BCK1 (second series), hits give low values 1.03 | locus YJL115W, strain asf1, hits give low values 1.03 | locus YJL129C, strain trk1, hits give low values 1.04 | locus YJL154C, strain vps35, hits give low values 1.03 | locus YJL164C, strain tpk1, hits give low values 1.03 | locus YJL166W, strain qcr8, hits give low values 1.02 | locus YJL187C, strain SWE1, hits give low values 1.02 | locus YKL160W, strain elf1, hits give low values 1.03 | locus YKR026C, strain gcn3, hits give low values 1.02 | locus YKR091W, strain srl3, hits give low values 1.01 | locus YLL001W, strain dnm1, hits give low values 1 | locus YLL026W, hits give low values 1.01 | locus YLL041C, strain sdh2, hits give low values 1.03 | locus YLR027C, strain aat2, hits give low values 1.03 | locus YLR221C, strain rsa3, hits give low values 1.01 | locus YLR258W, strain gsy2, hits give low values 1.01 | locus YLR262C, strain YPT6 (second series), hits give low values 0.999 | locus YLR320W, strain mms22, hits give low values 0.977 | locus YLR342W, strain FKS1, hits give low values 1.03 | locus YLR357W, strain rsc2, hits give low values 1.06 | locus YLR370C, strain arc18, hits give low values 1.03 | locus YLR384C, strain iki3, hits give low values 1.03 | locus YML120C, strain ndi1, hits give low values 1.02 | locus YMR058W, strain fet3, hits give low values 1.01 | locus YMR125W, strain sto1, hits give low values 1.04 | locus YMR129W, hits give low values 1.02 | locus YMR205C, strain PFK2, hits give low values 1.01 | locus YMR231W, strain pep5, hits give low values 1.03 | locus YNL071W, strain lat1, hits give low values 1.03 | locus YNL209W, strain ssb2, hits give low values 1.03 | locus YNL248C, strain rpa49, hits give low values 1.07 | locus YNL322C, strain KRE1 (second series), hits give low values 1.04 | locus YNR049C, strain mso1, hits give low values 1.03 | locus YOR001W, strain rrp6, hits give low values 1.02 | locus YOR070C, strain gyp1, hits give low values 1.02 | locus YOR080W, strain dia2, hits give low values 1.03 | locus YOR083W, strain WHI5, hits give low values 0.968 | locus YOR106W, strain vam3, hits give low values 1.04 | locus YOR265W, strain rbl2, hits give low values 1.02 | locus YOR270C, strain vph1, hits give low values 1.14 | locus YOR290C, strain snf2, hits give low values 1.03 | locus YPL051W, strain arl3, hits give low values 1.02 | locus YPL078C, strain atp4, hits give low values 1.04 | locus YPL106C, strain sse1, hits give low values 1.05 | locus YPL240C, strain hsp82, hits give low values 1.03
